# Results from PubChem BioAssay (NCATS).
# Results filed as inconclusive are left out. A call without a number means that no potency is given here. The source made the active and inactive calls. Calls follow the shape of the dose curve; as a rule, active = well fitted inhibition curve with a large enough effect; inconclusive = small, poorly fitted or top-dose-only effect; inactive = flat fitted curve, though single readings scatter.
# Assay: P-glycoprotein substrates identified in KB-8-5-11 adenocarcinoma cell line, qHTS therapeutic library screen (AID 1346987); also: nearly all actives have a fitted effect of over 65% in size
# Conditions: KB-8-5-11 (P-gp overexpressing) viability, CellTiter-Glo, 72 h; series mostly up to 44.5 µM
# In short: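 P-gp-mediated resistance screen: KB-8-5-11 cells treated 72 h with compounds in dose-response. CellTiter-Glo viability.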
# Potency is read from the fitted curve at half-maximal effect.
row,Structure (SMILES),Potency
1,COc1ccc(C(OC2OC(CO)C(O)C(O)C2O)C(C)O)cc1 (stereo not given),inactive
2,CC1(C)CCC[C@@]2(C)[C@H]1[C@H](O)C=C1COC(=O)[C@@]12O,inactive
3,CCCCC(=O)O[C@]1(C(=O)CO)[C@H](C)C[C@H]2[C@@H]3CCC4=CC(=O)C=C[C@]4(C)[C@@]3(F)[C@@H](O)C[C@@]21C,inactive
4,COc1cc(C2Oc3c(O)cc(CCCO)cc3C2CO)ccc1O[C@H]1O[C@H](C)[C@@H](O)[C@H](O)[C@@H]1O (stereo not given in full),inactive
5,COC1(CC(C)C)NC(=O)C(O)(Cc2ccccc2)NC1=O (stereo not given),inactive
6,CC(C)CC(=O)OC[C@H]1O[C@@](COC(=O)CC(C)C)(O[C@H]2O[C@H](CO)[C@@H](O)[C@H](O)[C@H]2O)[C@@H](OC(=O)CC(C)C)[C@@H]1OC(=O)CC(C)C,inactive
7,O=c1c2ccccc2nc2n1CCC2O (stereo not given),inactive
8,C=C1C(=O)OC2/C=C(\C)CC/C=C(\C(=O)O)CC/C=C(\C)CCC12 (stereo not given),inactive
9,C/C(=C/CO)CC[C@@H]1[C@@]2(C)CCC[C@](C)(C(=O)O)C2CC[C@@]1(C)O (stereo not given in full),inactive
10,C=C(C)C(=O)O[C@H]1C[C@@](C)(OC(C)=O)[C@@]2(O)CC[C@@](C)(O)[C@H](OC(C)=O)[C@@]23OC(=O)C(COC)=C13,inactive
11,C=C1CC[C@H]2[C@@](C)(CCC(O)[C@@]2(C)CO)[C@@H]1C/C=C(/C(=O)O)C(O)CO (stereo not given in full),inactive
12,CCC[C@@H]1C[C@@H](C(=O)N[C@@H]([C@H]2O[C@H](SC)[C@H](OP(=O)(O)O)[C@@H](O)[C@H]2O)[C@H](C)Cl)N(C)C1,inactive
13,CC1=C(C)C(=O)OC(C(C)C2C(O)CC3C4C5OC5C5(O)CC(OC6OC(CO)C(O)C(O)C6O)CC(O)C5(C)C4CCC32C)C1 (stereo not given),inactive
14,CC(CCC1C(C(=O)O)=CC(=O)CC1(C)C)O[C@@H]1O[C@H](CO)[C@@H](O)[C@H](O)[C@H]1O (stereo not given in full),inactive
15,COC1=CC(=O)C[C@@H](C)[C@]12Oc1cc(OC)cc(OC)c1C2=O,inactive
16,CC(NCc1ccc(OCc2cccc(F)c2)cc1)C(N)=O (stereo not given),inactive
17,CCOC(=O)O[C@]1(C(=O)COC(=O)CC)CC[C@H]2[C@@H]3CCC4=CC(=O)C=C[C@]4(C)[C@H]3[C@@H](O)C[C@@]21C,inactive
18,COC(=O)c1ccc(O[C@@H]2O[C@H](CO)[C@@H](O)[C@H](O)[C@H]2O)c(OC)c1,inactive
19,Nc1c(N=Nc2ccc(-c3ccc(N=Nc4cc(S(=O)(=O)O)c5ccccc5c4N)cc3)cc2)cc(S(=O)(=O)O)c2ccccc12,inactive
20,NC(=O)[C@H]1CCCCc2c1[nH]c1ccc(Cl)cc21,inactive

row,Structure (SMILES),Potency
1,C(#Cc1cccc(CN2CCOCC2)c1)CCN1CCCCC1,inactive
2,Cc1nn(C)c2c1C(c1ccc(C(F)(F)F)cc1)C(C#N)=C(N)O2 (stereo not given),inactive
3,C=C1C2(CCC(=O)OC2(C)C)CC(OC(=O)/C(C)=C/C)C2(C)C13OC14C(=O)OC(C)(C(=O)C12C(=O)OC4C)C3OC(C)=O (stereo not given),inactive
4,CC1=C(C)C(=O)OC(C(C)(O)C2CCC3C4CC=C5CC(OC6OC(COC7OC(CO)C(O)C(O)C7O)C(O)C(O)C6O)CC(O)C5(C)C4CCC32C)C1 (stereo not given),inactive
5,O=C(O[C@H]1[C@@H]2C=CO[C@@H](O[C@@H]3O[C@H](CO)[C@@H](O)[C@H](O)[C@H]3O)[C@@H]2[C@@]2(CO)O[C@@H]12)c1ccc(O)cc1,inactive
6,COC(=O)C1=CO[C@@H](O[C@@H]2O[C@H](CO)[C@@H](O)[C@H](O)[C@H]2O)[C@@H]2[C@@](C)(O)[C@@H](O)C[C@]12O,inactive
7,CC(C)CC(=O)OC[C@H]1O[C@@](COC(=O)CC(C)C)(O[C@H]2O[C@H](CO)[C@@H](O)[C@H](O)[C@H]2OC(=O)CC(C)C)[C@@H](OC(=O)CC(C)C)[C@@H]1O,inactive
8,CCN(CC)CCOc1ccc(-c2nc3cc(Cl)ccc3s2)cc1,18.4 µM (active)
9,C=C1CC[C@@H]2[C@](C)(CC[C@H](O)[C@@]2(C)CCC=C(C)C)[C@@H]1Cc1c[nH]c2ccccc12,inactive
10,C=CC(C)(CC/C=C(\C)CC/C=C(\C)CC(O)/C=C(\C)C(=O)O)O[C@@H]1O[C@H](CO)[C@@H](O)[C@H](O)[C@H]1O[C@@H]1O[C@H](CO)[C@@H](O)[C@H](O)[C@H]1O (stereo not given in full),inactive
11,C=C1CC2[C@]3(C)C(=C(O)C(=O)[C@@]2(C)[C@]2(C(=O)OC)C(=O)C(C)OC(=O)[C@@]12C)C(C)(C)C(=O)CC3O (stereo not given in full),inactive
12,C=C(NC(=O)C(=C)NC(=O)c1csc(C2=N[C@@H]3c4csc(n4)[C@H]4NC(=O)c5csc(n5)[C@H]([C@](C)(O)[C@@H](C)O)NC(=O)[C@H]5CSC(=N5)C(=CC)NC(=O)C([C@@H](C)O)NC(=O)c5csc(n5)[C@]3(CC2)NC(=O)[C@H](C)NC(=O)C(=C)NC(=O)[C@H](C)NC(=O)C([C@@H](C)CC)NC2C=Cc3c([C@H](C)O)cc(nc3C2O)C(=O)O[C@@H]4C)n1)C(N)=O (stereo not given in full),inactive
13,OC[C@H]1O[C@@H](n2cnc3c2NC=NC[C@H]3O)C[C@@H]1O,inactive
14,CC(=O)NC(CCC(=O)O)C(=O)NCCc1ccc(O)cc1 (stereo not given),inactive
15,N#CCc1ccc(O)cc1O[C@@H]1O[C@H](CO)[C@@H](O)[C@H](O)[C@H]1O,inactive
16,C=C1CC23CCC4[C@@](C)(CCC[C@@]4(C)C(=O)O)C2CCC1C3 (stereo not given in full),inactive
17,C=C1CCC2C(OC(=O)C2(O)COC(C)=O)C2C(=C)C(O)CC12 (stereo not given),inactive
18,C=CC(C)(C)C1(CC2NC(=O)C3CCCN3C2=O)C(=O)Nc2cc3c(cc21)C=CC(C)(C)O3 (stereo not given),inactive
19,C=C1CCC2C(C)(C)C(O)CCC2(C)C1CCC(C)CCOC(=O)CCC(=O)O (stereo not given),inactive
20,CC(=O)OC1C(O)CC(O[C@@H]2O[C@H](CO)[C@@H](O)[C@H](O)[C@H]2O)C2CCC3C(=O)OC(c4ccoc4)CC3(C)C21 (stereo not given in full),inactive
